According to PubChem BioAssay (NCATS):
Results filed as inconclusive are left out. Where a call stands in place of a potency, no number is given. Activity calls are given as the source filed them. Calls come from the whole dose curve; as a rule, active = well fitted inhibition curve with a large enough effect; inconclusive = small, poorly fitted or top-dose-only effect; inactive = flat fitted curve, though single readings scatter.

Experiment: P-glycoprotein substrates identified in KB-8-5-11 adenocarcinoma cell line, qHTS therapeutic library screen (AID 1346987); note: nearly all actives have a fitted effect of over 65% in size
Details: KB-8-5-11 (P-gp overexpressing) viability, CellTiter-Glo, 72 h; series mostly up to 44.5 µM
Outline: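 P-gp-mediated resistance screen: KB-8-5-11 cells treated 72 h with compounds in dose-response. CellTiter-Glo viability.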

Compound	Potency
O=C(/C=C/c1cccc(F)c1)NC1CC1	inactive
CC1CS(=O)(=O)CCN1/N=C/c1ccc([N+](=O)[O-])o1 (centres undefined)	inactive
C=N[C@@H](C(=O)N[C@@H]1C(=O)N2[C@@H]1SC(C)(C)[C@@H]2C(=O)O)c1ccccc1	inactive
OB(O)O	inactive
CC(C)c1nc(N(C)S(C)(=O)=O)nc(-c2ccc(F)cc2)c1/C=C/C(O)CC(O)CC(=O)O (centres undefined)	inactive
Cc1c(N)nc([C@H](CC(N)=O)NC[C@H](N)C(N)=O)nc1C(=O)N[C@H](C(=O)N[C@H](C)[C@@H](O)[C@H](C)C(=O)N[C@H](C(=O)NCCc1nc(-c2nc(C(=O)NCCCCN=C(N)N)cs2)cs1)[C@@H](C)O)[C@@H](O[C@@H]1O[C@@H](CO)[C@@H](O)[C@H](O)[C@@H]1O[C@H]1O[C@H](CO)[C@@H](O)[C@H](OC(N)=O)[C@@H]1O)c1cnc[nH]1	inactive
CCCCC[C@H](O)/C=C/[C@H]1[C@H](O)CC(=O)[C@@H]1CCCCCCC(=O)O	inactive
CC(C)(O/N=C(\C(=O)N[C@@H]1C(=O)N2C(C(=O)[O-])=C(C[n+]3ccccc3)CS[C@H]12)c1csc(N)n1)C(=O)O	inactive
Cc1cc(C(=O)NCCc2ccc(S(=O)(=O)NC(=O)NN3CCCCCC3)cc2)no1	inactive
O=C(CCCN1CCN2CCCC2C1)c1ccc(F)cc1 (centres undefined)	inactive
CCCCC	inactive
CCC(C(=O)NC(N)=O)c1ccccc1 (centres undefined)	inactive
Nc1ncnc2c1ncn2CCOCP(=O)(O)O	inactive
C[C@@H]1NC(=O)[C@@H](N)CNC(=O)[C@H](C2CCNC(N)=N2)NC(=O)/C(=C/NC(N)=O)NC(=O)[C@H](CNC(=O)C[C@@H](N)CCCN)NC1=O (some centres undefined)	inactive
